The values below come from PubChem BioAssay (EPA / NIEHS).

Activity calls are given as the source filed them. The calls were made as follows: active = hit-call score of the fitted dose curve at least 0.9, where 1 is the maximum; inactive = score below 0.9.

Read-out in the test: Tumor necrosis factor receptor superfamily member 6 (Homo sapiens) (UniProt P25445)
The test is described as follows: LTEA_HepaRG_FAS: Life Technologies and Expression Analysis (LTEA) Assay for Fas cell surface death receptor (FAS) using HepaRG (AID 2283447). To be noted: mRNA level, 48 h; actives raise or lower the signal. On the procedure: LTEA_HepaRG is a cell based, multiplexed-readout assay that uses HepaRG, a human liver cell line, with measurements taken at 48 hours after chemical dosing on a 96-well plate.LTEA_HepaRG_FAS is one of 102 assay component(s) measured in the LTEA HepaRG cell culture assay. It is a marker of Cell proliferation, survival, death.Data from the assay component LTEA_HepaRG_FAS was analyzed into 1 endpoint. This assay endpoint, LTEA_HepaRG_FAS, was analyzed with bidirectional fitting relative to DMSO as the negative control and baseline of activity. Using a type of inducible reporter, measures of mRNA induction for gain or loss-of-signal activity can be used to understand regulation of transcription factor activity. To generalize the intended target to other relatable targets, this assay endpoint is annotated to the cytokine receptor intended target family, where the subfamily is TNF receptor.
A total of 1060 chemcials from the ToxCast library were tested in eight-point concentration-response experiments. Cell culture and cytotoxicity assays were conducted at Thermo Fisher Scientific's Custom Services facility (Madison, WI). A single lot of human HepaRG cells (Thermo Fisher Scientific, Frederick, MD) was used for the cell culture experiments. 96-well format collagen type I coated plates of human HepaRG cells were prepared using established methods. Briefly, cryopreserved HepaRG cells were thawed, plated at a density of approximately 100,000 cells/well in HepaRG Thaw, Plate, and General Purpose media (HPRG770, Thermo Fisher Scientific), and incubated for 48 hours. 0.5% DMSO was selected as vehicle control to balance the requisite need of DMSO in HepaRG cultures to maintain differentiation (for example, baseline metabolism, proportions of hepatocytes vs. cholangiocytes), while enabling further hepatic receptor pathway activation (for example, PXR and CAR) in response to chemical exposure. 48 hours after plating, the culture medium was replaced with HepaRG Serum-Free Incudtion Media. Cells were exposed to each test chemical in duplicate and maintained in CO2 incubators for another 48 hours. Chemical plates were thawed to room temperature and 200x concentrations of treatment groups were prepared. 8-point conentration-reponse curves were made with the highest exposure at 100 uM, followed by half-log dilutions, all in 0.5% DMSO. Each test plate contained variouse controls, induction positive controls (1mM phenobarbital), cytotoxicity positive controls ([…] aflatoxin B1), vehicle controls (0.5% DMSO), and total lysis controls (0.5% DMSO). Cell morphology images were taken using an Essen IncuCyte FLR automated microscope, with six 96-well plates imaged in about 24 minutes. Images were captured and exported and JPEG files. Spent culture media was transfered to black-well plates for the LDH assay, and remaining media was sorted at -80 C for later use. Cells were treated with RLT buffer and frozen until shipped for gene expression analysis. Total RNA was isolated from the cell suspension in 75 uL of Buffer RLT (Qiagen, Germantown, MD 20874) by Quintiles/Expression Analysis (Durham, NC) using a custom isolation procedure. Total RNA from each plate well was transferred to a preamplification plate. Fluidigm's 96.96 Dynamic ArrayTM (Fluidigm, Amsterdam, the Netherlands) technology was used for gene expression analyses by quantitative reverse transcription polymerase chain reaction (qRT-PCR, performed by Quintiles/Expression Analysis, Durham, NC)89. Standard TaqManTM Assays (Applied Biosystems/ThermoFisher Scientific, Foster City, CA) were used to assess the expression of 93 genes selected based on their selectivity and sensitivity to important hepatic receptors known to be modulated by environmental chemicals; importance in human hepatocyte functionality; and hepatotoxicity. […]
Consider `O=C(CCCN1CCC(O)(c2ccc(Cl)cc2)CC1)c1ccc(F)cc1`, for which the AC50 was 85.8 µM (active).

`O=C(c1ccccc1)c1ccccc1`: the compound was classed as inactive.

On to `CC(=O)Nc1ccc(O)cc1`, for which the compound was called inactive.

Consider `CN(Cc1cnc2nc(N)nc(N)c2n1)c1ccc(C(=O)N[C@@H](CCC(=O)O)C(=O)O)cc1`, for which the compound was classed as inactive.

For `CCCCCCCCCCCCOS(=O)(=O)O`, the compound was classed as inactive.

As for `CS(=O)(=O)c1ccc([C@@H](CC2CCCC2)C(=O)Nc2cnccn2)cc1Cl`, the compound was classed as inactive.

Take `O=C1NS(=O)(=O)c2ccccc21`: the result was inactive.

Consider `CCCCCCCCCCCCCCC`, for which the compound was classed as inactive.

`CCC(C)c1ccccc1O` (stereo unspecified): the compound was called inactive.

As for `OCC(CO)(CBr)CBr`, the result was inactive.

Regarding `CCCCC(CC)C(=O)O` (stereo unspecified), the compound was called inactive.

Take `N=C(N)c1ccc(OCCCCCOc2ccc(C(=N)N)cc2)cc1`: the half-maximal activity concentration (AC50) is 4.23 µM (active).

Take `CN(C)CCOC(c1ccccc1)c1ccccc1`: the outcome was inactive.

`CCCCC=O`: the compound was called inactive.

With `Cc1[nH]nc2c1N=C(c1ccccc1Cl)c1cc([N+](=O)[O-])ccc1N2`, the AC50 is 4.11 µM (active).

As to `CCCCc1oc2ccccc2c1C(=O)c1cc(I)c(OCCN(CC)CC)c(I)c1`, the half-maximal activity concentration (AC50) is 66.6 µM (active).

Usually AC50 stands for the concentration at which the activity in the assay is half-maximal.
